# Screens (PubChem BioAssay)
# Sampled rows, rich in hits. Any-hit rate of the full collection: about 0.82%.
# RTF Ca sens act: cardiac RTF calcium sensitivity activators, primary screen, biochemical, IANBD-TnC fluorescence, EC20 calcium. activation, % at 7.2 µM. actives 0.24% (n = 340,000). AID 493008, 2010. IANBD-labeled TnC RTF fluorescence at EC20 calcium; 0% EC20 calcium, 100% full calcium;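 active means activation above the mean over all tested compounds plus 3 SD, cut at about 30% in these data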;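 further: rise in fluorescence read as greater calcium sensitivity of cardiac thin filaments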
# RTF Ca sens inh: cardiac RTF calcium sensitivity inhibitors, primary screen, biochemical, IANBD-TnC fluorescence, EC70 calcium; inhibition, % at 7.15 µM; Troponin I, cardiac muscle (Homo sapiens) + Troponin T, cardiac muscle (Homo sapiens) + …; actives 0.12% (n = 340,000); IANBD-labeled cardiac RTF, Ca2+ fluorescence;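 active means inhibition above the mean inhibition of all tested compounds plus 3 SD, cut at about 17% in these data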;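 further: assay run at fixed EC70 calcium of 1.6 mM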
# eLon inh: inhibitors of E. coli Lon protease, primary screen, biochemical, fluorescence polarization | P0A9M0 | purified E. coli Lon protease | inhibition, % at 7.94 µM | actives 0.42% (n = 360,000) | AID 602123, 2011; in the data active means inhibition above about 13%, passing the limit was not always enough;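 further: 0% = enzyme with probe and DMSO and 100% = no enzyme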
# Target sequence (P0A9M0 whole entry, looked up): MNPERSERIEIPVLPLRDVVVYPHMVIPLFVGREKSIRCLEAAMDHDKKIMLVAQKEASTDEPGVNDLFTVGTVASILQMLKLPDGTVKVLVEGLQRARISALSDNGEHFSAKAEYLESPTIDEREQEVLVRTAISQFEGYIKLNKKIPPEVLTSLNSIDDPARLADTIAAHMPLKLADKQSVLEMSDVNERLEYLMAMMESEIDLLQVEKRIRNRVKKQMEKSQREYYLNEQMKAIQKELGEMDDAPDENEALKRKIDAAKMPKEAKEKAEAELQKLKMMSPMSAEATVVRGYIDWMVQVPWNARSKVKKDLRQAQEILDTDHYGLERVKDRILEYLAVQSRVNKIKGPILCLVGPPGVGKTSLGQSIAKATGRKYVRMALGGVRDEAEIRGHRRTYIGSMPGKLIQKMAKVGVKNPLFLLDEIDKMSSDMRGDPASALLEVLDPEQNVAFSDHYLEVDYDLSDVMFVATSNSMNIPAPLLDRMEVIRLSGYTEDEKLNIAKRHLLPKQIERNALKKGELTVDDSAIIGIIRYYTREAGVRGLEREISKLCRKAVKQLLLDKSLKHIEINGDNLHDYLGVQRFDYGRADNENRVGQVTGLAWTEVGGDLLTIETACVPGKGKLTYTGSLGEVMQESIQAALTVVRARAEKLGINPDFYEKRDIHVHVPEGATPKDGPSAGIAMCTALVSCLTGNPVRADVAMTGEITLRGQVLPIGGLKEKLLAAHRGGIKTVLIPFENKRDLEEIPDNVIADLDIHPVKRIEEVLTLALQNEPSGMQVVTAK
# LANA DNA inh: inhibitors of KSHV C-LANA binding to DNA, primary screen, biochemical, fluorescence polarization, FAM-LBS DNA, MBP-C-LANA, single point | Kaposi's sarcoma herpesvirus LANA C-terminal domain (residues 932-1162) DNA binding | inhibition, % at 9 µM | actives 0.078% (n = 340,000) | AID 504423, 2011;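 active means highest replicate inhibition at or above 60% at 9 µM, even if other replicates fall short; inactive means all replicates below 60% inhibition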;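 further: 0% = neutral control wells and 100% = 4 µM acridine orange control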
# Keap1-Nrf2 PPI: Keap1-Nrf2 protein-protein interaction inhibitors, primary screen, biochemical, fluorescence polarization, single point; inhibition, % at 9.4 µM; actives 0.15% (n = 340,000); Keap1 Kelch-Nrf2 peptide fluorescence polarization, 1536-well; AID 504523, 2011; in the data active means inhibition above about 12%; inconclusive means no clear call, values can overlap the other calls; inactive means below about 7.3%;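 further: human Keap1 Kelch domain with fluorescein labeled Nrf2 9mer peptide probe; 0% = neutral control wells and 100% = peptide positive control; higher means more block of Keap1 binding to Nrf2 peptide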
# E coli Lon conf: E. coli Lon protease inhibitor retest, confirmation, biochemical, fluorescence polarization. shares compounds with eLon inh. purified E. coli Lon. inhibition, % at 7.94 µM. actives 31% (n = 1,400). AID 602230, 2012; in the data active means inhibition above about 16%;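 further: 0% = enzyme with probe and DMSO and 100% = no enzyme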
# Numbers without * were called inactive; ? = inconclusive; . = no result shown; + = active, no number.
SMILES,RTF Ca sens act,RTF Ca sens inh,eLon inh,LANA DNA inh,Keap1-Nrf2 PPI,E coli Lon conf
CCOc1ncccc1C(=O)OCC(=O)Nc1cc(S(=O)(=O)N(CC)CC)ccc1C,1,-1,13*,0,-3,-2
COc1ccccc1C(=O)NC(=O)COC(=O)CCOc1ccc(C)cc1,-2,-19,13,0,0,.
COc1ccc(Cl)cc1NC(=O)CCCn1c(=O)c2cccn2c2cccnc21,.,.,-11,.,.,.
O=C(NCCc1ccncc1)Nc1ccc(F)cc1,4,-14,-2,0,-2,.
CCOc1ccc(NC(=O)CC2C(=O)Nc3ccccc3N2C(=O)c2ccccc2)cc1 (stereo unspecified),-2,-4,15*,0,0,0
Cc1ccc2cccnc2c1NC(=S)NC(=O)c1ccccc1,-4,-6,19*,0,-7,2
O=C(Cn1ccc2ccccc2c1=O)NCC(=O)N1CCN(c2ccc(F)cc2)CC1,0,-2,23*,0,-1,2
C=CCNC(=O)/C(C#N)=C/c1ccccc1[N+](=O)[O-],5,-16,23*,-1,-6,19*
O=C(CN1C(=O)NC2(CCCCC2)C1=O)Oc1ccc2c(C(F)(F)F)cc(=O)oc2c1,3,-1,54*,12,-1,33*
COC(=O)c1sccc1S(=O)(=O)N1CCCC(N(C)CCc2ccccn2)C1 (stereo unspecified),-1,-4,2,3,-4,.
Cc1ccc(NC(=O)c2cc(S(=O)(=O)N3CCOCC3)cn2C)cc1F,10,-13,10,0,-6,.
CCCNC(=S)Nc1ccc2nc(-c3ccccn3)c(-c3ccccn3)nc2c1,5,-4,19*,2,-6,-3
COc1ccc(S(=O)(=O)N2CCN(Cc3cc(=O)n4ccccc4n3)CC2)cc1,0,-3,-1,1,-6,.
CCCCN(C(=O)c1ccc([N+](=O)[O-])o1)c1c(N)n(CC(C)C)c(=O)[nH]c1=O,0,1,40*,2,-6,29*
CC(C)(C)C(=O)/C=c1\[nH]c(=O)/c(=C\c2ccc(F)cc2)s1,2,-3,2,-1,-1,.
Cc1[nH]c2ccccc2c1C(=O)CSc1nc2ccccc2c(=O)n1CCCN1CCOCC1,3,4,8,0,-5,.
C=CCN(c1nc(C)c(Br)c(OC)n1)S(=O)(=O)c1ccc(C)cc1,-1,2,49*,3,-2,6
CC(=O)O[C@@H]1[C@H](OC(=O)CC(C)C)c2c(ccc3ccc(=O)oc23)OC1(C)C,10,3,113*,1,3,-6
O=C(CSc1nc(-c2ccc(F)cc2)nc2c1Cc1ccccc1O2)Nc1ccc(C(=O)O)cc1,-17,12,-11,0,3,.
O=C1C=C(NNC(=O)c2cccnc2)CC(c2ccco2)C1 (stereo unspecified),-1,-12,46*,20,11,-28
OC(CN1CCCCC1)c1ccc2c3c(cccc13)CC2 (stereo unspecified),-1,0,70*,3,1,3
Nc1ccc2c(O)cc(S(=O)(=O)O)cc2c1,58*,-63,137*,51,0,3
CCCCNc1nc2ccccc2n1CC(=O)Nc1c(C)cccc1CC,7,-5,25*,0,-5,-9
CC1(C)C(=O)Nc2ccccc2N1C(=O)COC(=O)/C=C/c1ccc(OC(F)F)cc1,1,-10,-2,2,-3,.
O=C(NC(=S)NNS(=O)(=O)c1ccccc1)c1ccccc1[N+](=O)[O-],1,1,23*,2,-2,-48
SMILES,RTF Ca sens act,RTF Ca sens inh,eLon inh,LANA DNA inh,Keap1-Nrf2 PPI,E coli Lon conf
CC1CCN(C(=O)C(C)NCc2ccc(F)cc2)CC1 (stereo unspecified),1,2,36*,1,1,3
COCC(=O)Nc1ccc(S(=O)(=O)Nc2onc(C)c2C)cc1,.,.,62*,.,.,-7
CN1C(=O)c2ccc(N3CCCC3)cc2C1=O,3,-13,7,1,-2,.
O=C(COC(=O)c1cnccn1)NCc1ccccc1Cl,.,.,3,.,.,.
NC(=O)c1sc2nc3c(c(-c4ccco4)c2c1N)CCCC3,3,-7,-2,1,4,.
Cn1cc(S(=O)(=O)NC2CCCCCC2)c(=O)n(C)c1=O,-2,-3,2,0,-3,.
COc1ccc(C(=O)NCc2ccc3c(c2)cc(C)n3C)cc1OC,1,-4,15,1,-2,.
O=C(O)/C=C/C(=O)Nc1ccc(O)cc1,6,-11,121*,6,2,1
O=C1CSc2ccc(S(=O)(=O)N3CCN(c4ccccc4F)CC3)cc2N1,-2,7,0,-1,-2,.
Cc1ccccc1OCCNc1cc(N2CCCCC2)ccc1[N+](=O)[O-],6,-3,15*,1,-3,8
Cc1nn(Cc2ccccc2Cl)c(C)c1C(=O)NCC(c1cccs1)N1CCOCC1 (stereo unspecified),2,9,1,-2,0,.
COc1ccc(CNCC(O)(c2ccc(Cl)cc2)c2ccc(Cl)cc2)cc1,3,2,48*,1,-3,-1
CCOc1ccc(C2Nc3ccccc3NC3=C2C(=O)CC(C)(C)C3)cc1OC (stereo unspecified),-2,-12,29*,1,-2,-2
COCCNS(=O)(=O)c1cc(OC)ccc1OC,3,4,9,0,-4,.
CCOC(=O)C(=C1Nc2ccccc2N1)n1c(-c2ccco2)nc2ccccc21,.,.,41*,.,.,20*
COc1ccc2nc3cccc(OC)c3nc2c1,2,0,7,0,-4,.
O=S1(=O)CC(N2CCN(CCO)CC2)CN1Cc1cn(Cc2cccc(C(F)(F)F)c2)nn1 (stereo unspecified),.,.,0,.,.,.
COc1ccc(/C=C/C(=O)N2CCN(c3ccccn3)CC2)c2ccccc12,5,-9,11,1,-5,.
N=C(N)n1ncc2c1CCCC2=O,.,.,2,.,.,.
